# miR122 inh: miR-122 sensor activation; Huh7 psiCHECK-miR122 Renilla luciferase sensor, 48 h; activation, % at 12.5 µM; hit rate 0.14% among 340,000; AID 623901;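 active = mean activation of 30% or more, with every replicate also reaching 30%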;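 note: 0% = median of neutral control wells and 100% = median of positive control wells; higher luciferase signal means stronger suppression of miR-122 activity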
# * = called active by the depositor. The sample as a whole holds a higher share of hits than the screen did.
SMILES,miR122 inh
COc1cccc(S(=O)(=O)N(C)C[C@H]2Oc3ncc(C#CCC(C)C)cc3C(=O)N([C@H](C)CO)C[C@@H]2C)c1,-48
Cc1ccccc1-c1ccc2c(c1)O[C@@H](CN(C)C(=O)Nc1ccccc1)[C@@H](C)CN([C@@H](C)CO)S2(=O)=O,-4
C[C@H](CO)N1C[C@H](C)[C@@H](CN(C)Cc2ccccn2)Oc2ncc(C#Cc3ccc(F)cc3)cc2C1=O,3
CCCN(C)C[C@@H]1Oc2cc(-c3ccc(OC)cc3)ccc2S(=O)(=O)N([C@H](C)CO)C[C@@H]1C,6
CC(=O)N(C)C[C@H]1[C@H](c2ccc(-c3cccnc3)cc2)[C@@H](CO)N1C(=O)C1CC1,-125
COc1cccc(NC(=O)N(C)C[C@@H]2Oc3ncc(C#Cc4cccnc4)cc3C(=O)N([C@H](C)CO)C[C@H]2C)c1,2
O=c1c2ccccc2nc(/C=C/c2ccc([N+](=O)[O-])o2)n1CCCO,80*
C[C@H](CO)N1C[C@H](C)[C@@H](CN(C)C(=O)C2CCOCC2)Oc2cc(-c3ccc(F)cc3)ccc2S1(=O)=O,-7
COc1ccc(-c2oc3ncnc(NCCCN4CCOCC4)c3c2-c2ccc(OC)cc2)cc1,38*
C[C@@H]1CN([C@H](C)CO)C(=O)c2cc(-c3cncnc3)cnc2O[C@H]1CN(C)Cc1ccc(F)cc1,0
CCc1nc2sc(C)c(C)c2c(=O)n1CCO,35*
C[C@H](CO)N1C[C@H](C)[C@@H](CN(C)Cc2ccc(C(F)(F)F)cc2)Oc2ccc(N(C)C)cc2C1=O,-98
COc1cccc(-c2cnc3c(c2)C(=O)N([C@H](C)CO)C[C@@H](C)[C@H](CN(C)Cc2ccccc2)O3)c1,-7
CCC(=O)N(C)C[C@H]1Oc2ncc(C#CCC3CCCC3)cc2C(=O)N([C@@H](C)CO)C[C@@H]1C,7
C[C@@H]1CN([C@H](C)CO)S(=O)(=O)c2ccc(/C=C/c3ccccc3)cc2O[C@@H]1CN(C)C(=O)c1ccccc1,20
C[C@H](CO)N1C[C@H](C)[C@H](CN(C)Cc2ccc(C(=O)O)cc2)Oc2ncc(-c3ccc(F)cc3)cc2C1=O,-22
CC(C)C#Cc1ccc2c(c1)O[C@H](CN(C)Cc1ccncc1)[C@H](C)CN([C@H](C)CO)S2(=O)=O,-22
CCCC#Cc1cnc2c(c1)C(=O)N([C@@H](C)CO)C[C@@H](C)[C@@H](CN(C)C(=O)Cc1ccccc1)O2,-2
CCC(=O)N(C)C[C@H]1Oc2ncc(C#C[C@H](C)O)cc2C(=O)N([C@@H](C)CO)C[C@@H]1C,-1
C[C@@H]1CN([C@@H](C)CO)C(=O)c2cccc(NC(=O)Nc3ccc(F)cc3)c2O[C@H]1CN(C)Cc1ccc(C(F)(F)F)cc1,-91
Cc1ccc(S(=O)(=O)Nc2ccc(C(=O)NCc3ccccn3)cc2)cc1,-199
C[C@@H]1CN([C@@H](C)CO)C(=O)c2cc(C#Cc3ccccn3)cnc2O[C@@H]1CN(C)CC1CCOCC1,2
O=C(c1cccnc1)N1C[C@H]2[C@@H](c3ccccc31)[C@H](CO)N2C(=O)C1CCCC1,40*
COc1cccc(-c2cnc3c(c2)C(=O)N([C@H](C)CO)C[C@H](C)[C@H](CN(C)C(=O)CC2CC2)O3)c1,-16
C[C@H](CO)N1C[C@H](C)[C@H](CN(C)CC2CCOCC2)Oc2ncc(C#CCc3ccccc3)cc2C1=O,2
SMILES,miR122 inh
Cc1noc(C)c1NC(=O)N(C)C[C@@H]1Oc2ncc(C#Cc3ccc(C(F)(F)F)cc3)cc2C(=O)N([C@H](C)CO)C[C@@H]1C,5
C[C@@H]1CN([C@@H](C)CO)S(=O)(=O)c2ccc(C#Cc3ccccc3)cc2O[C@H]1CN(C)C(=O)Nc1ccccc1,0
CN1C(=O)c2cc(NC(=O)Cc3cccs3)ccc2OC[C@@H]2O[C@H](CC(=O)NCC3CCCCC3)CC[C@@H]21,-154
Cc1cccc(NC(=O)Nc2ccc3c(c2)C(=O)N(C)[C@H]2CC[C@@H](CC(=O)NCc4ccccc4Cl)O[C@H]2CO3)c1,37*
CC(=O)N1[C@@H](CO)[C@H](c2ccccc2)[C@@H]1CNC(=O)CN1CCOCC1,-108
CC(C)CC#Cc1ccc2c(c1)O[C@@H](CN(C)C(=O)c1ccccc1)[C@@H](C)CN([C@@H](C)CO)S2(=O)=O,-6
COc1cccc(-c2cnc3c(c2)C(=O)N([C@H](C)CO)C[C@H](C)[C@H](CN(C)Cc2cccc(C)c2)O3)c1,8
C[C@@H]1CN([C@@H](C)CO)S(=O)(=O)c2ccc(-c3cncnc3)cc2O[C@H]1CN(C)C(=O)Cc1ccncc1,3
CO[C@@H]1CN(C)C(=O)c2cc(NC(C)=O)ccc2OC[C@H](C)N(C(=O)c2ccccc2)C[C@@H]1C,-1
CCS(=O)(=O)Nc1ccc2c(c1)C(=O)N(C)[C@@H]1CC[C@@H](CC(=O)NCCCN3CCOCC3)O[C@H]1CO2,68*
Cc1ccc(Nc2nc(C(=O)NCc3ccco3)cs2)cc1,-162
C[C@H](CO)N1C[C@H](C)[C@H](CN(C)CC2CCOCC2)Oc2ncc(C#Cc3ccc(F)cc3)cc2C1=O,6
Cc1ccccc1-c1cnc2c(c1)C(=O)N([C@H](C)CO)C[C@H](C)[C@H](CN(C)C(=O)c1ccccc1)O2,0
CC(=O)Nc1ccc(NS(=O)(=O)c2ccc3ccccc3c2)cc1,-105
C[C@H](CO)N1C[C@H](C)[C@@H](CN(C)Cc2ccccc2)Oc2ncc(-c3cncnc3)cc2C1=O,-4
CN(C[C@H]1N[C@@H](CO)[C@H]1c1ccc(-c2ccccc2)cc1)C(=O)C1CCC1,42*
COc1ccc(Cn2c(SCc3ccccc3C)nc3cc(OC)c(OC)cc3c2=N)cc1,62*
COc1ccc(NC(=O)N2CCCCN3[C@H](CO)[C@H](c4ccc(C#CCC(C)C)cc4)[C@H]3C2)cc1,34*
C[C@@H]1CN([C@H](C)CO)C(=O)c2cc(C#CC3(O)CCCC3)cnc2O[C@H]1CN(C)C(=O)C1CCCCC1,-4
COCC#Cc1cnc2c(c1)C(=O)N([C@@H](C)CO)C[C@H](C)[C@H](CN(C)C(=O)Nc1ccc(OC)cc1)O2,-23
C[C@@H]1CN([C@H](C)CO)C(=O)c2cc(-c3ccc(F)cc3)cnc2O[C@@H]1CN(C)Cc1ccccn1,1
C[C@H]1CN([C@@H](C)CO)C(=O)c2cc(-c3cccc(F)c3)cnc2O[C@H]1CN(C)Cc1ccncc1,3
C[C@@H]1CN([C@H](C)CO)C(=O)c2cc(N(C)C)ccc2O[C@@H]1CN(C)S(=O)(=O)c1ccc(Cl)cc1,-98
CC(C)NC(=O)N(C)C[C@@H]1Oc2cc(-c3ccccc3)ccc2S(=O)(=O)N([C@@H](C)CO)C[C@H]1C,-5
CCC(=O)N(C)C[C@H]1Oc2cc(C#Cc3cccnc3)ccc2S(=O)(=O)N([C@H](C)CO)C[C@@H]1C,-10
SMILES,miR122 inh
C[C@@H]1CN([C@H](C)CO)S(=O)(=O)c2ccc(Br)cc2O[C@@H]1CN(C)Cc1ccccn1,5
COc1ccc(NC(=O)N(C)C[C@@H]2Oc3ncc(-c4cccc(F)c4)cc3C(=O)N([C@H](C)CO)C[C@@H]2C)cc1,5
C[C@H](CO)N1C[C@H](C)[C@H](CN(C)S(=O)(=O)c2cccc(F)c2)Oc2ncc(C#CC3(O)CCCC3)cc2C1=O,7
CSc1cccc(NS(=O)(=O)c2cc(Br)cnc2N)c1,-106
C[C@@H]1CN([C@@H](C)CO)S(=O)(=O)c2ccc(-c3cncnc3)cc2O[C@H]1CN(C)C(=O)Cc1cccnc1,-1
CN1C(=O)c2cc(NC(=O)c3ccc(C(F)(F)F)cc3)ccc2OC[C@@H]2O[C@@H](CC(=O)NC3Cc4ccccc4C3)CC[C@@H]21,55*
CC(C)CC#Cc1cnc2c(c1)C(=O)N([C@@H](C)CO)C[C@H](C)[C@@H](CN(C)S(=O)(=O)c1ccccc1)O2,-20
